Rows were chosen to be rich in hits. Some 10% of all compounds tested hit in one or more screens of this group.
CtBP-E1A blk – CtBP/E1A binding inhibition. AlphaScreen GST-E1A/His-CtBP binding, 1536-well; active compounds read low. AID 651724. 0.49% of 340,000 active. activity change, % (test concentration not listed); in the data active means activity change below about -65%; inconclusive means mostly about -30% to -63%
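AlphaScreen with 125 nM GST-E1A and 125 nM His-CtBP (5X stocks) in Tris pH 8.0, 300 mM NaCl, BSA, Tween 20, TCEP. Compounds preincubated 2 h at 37 deg C, then glutathione donor/nickel acceptor beads added for 1 h at 37 deg C in dark.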
JMJD2A Tudor inh – JMJD2A Tudor domain (human) inhibition; O75164; AlphaScreen JMJD2A-Tudor / H3K4me3 peptide binding; Potency, µM (doses to about 114 µM), hits mostly inhibitors; 4.4% of 390,000 active; further: nearly all actives have a fitted effect of over 50% in size
Six1-Eya2 inh – blocks human Six1 binding to Eya2; AlphaScreen GST-Six1/His-Eya2 binding, biochemical; active compounds read low; 0.56% of 360,000 active; Q15475+O00167; AID 651725; activity change, % (test concentration not listed); in the data active means activity change below about -65%; inconclusive means mostly about -30% to -63%
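Compounds are tested against tagged Six1 and Eya2 proteins bridged by glutathione donor and nickel acceptor beads; after a one-hour incubation at 37 °C without light, AlphaScreen emission is recorded.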
BAZ2B inh – BAZ2B (human) inhibition; 4.4% of 360,000 active; Q9UIF8; Potency, µM (top dose mostly 114 µM), most hits filed as inhibitors; AlphaScreen BAZ2B-H3K14Ac peptide displacement; further: nearly all actives have a fitted effect of over 60% in size
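Inhibition is scored as reduced AlphaScreen emission. The BAZ2B/b-H3(5-23)K14Ac complex (50 nM each) in PBS pH 7.4, 0.01% Tween-20 meets compound (up to 110 uM) for 30 min at RT before bead addition.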
G9a block – blocks human histone lysine methyltransferase G9a; G9a H3K9 monomethylation, AlphaScreen, 2 h; Potency, µM (titrated, usually from 102 µM), most hits filed as inhibitors; 8.8% of 350,000 active; AID 504332; further: nearly all actives have a fitted effect of over 75% in size
Target sequence (Q96KQ7 913-1193 limits assumed): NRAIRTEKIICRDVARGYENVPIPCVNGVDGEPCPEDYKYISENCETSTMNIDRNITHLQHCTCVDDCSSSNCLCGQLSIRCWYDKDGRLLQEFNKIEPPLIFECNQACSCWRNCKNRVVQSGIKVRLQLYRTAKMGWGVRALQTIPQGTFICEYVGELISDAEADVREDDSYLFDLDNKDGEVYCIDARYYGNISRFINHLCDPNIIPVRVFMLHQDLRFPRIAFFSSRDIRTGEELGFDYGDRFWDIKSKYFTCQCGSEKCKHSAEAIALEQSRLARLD
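Compounds were preincubated with 20 nM G9a for 15 min, after which biotinylated H3K9 peptide (500 nM) and SAM (20 uM) started a 2 h room-temperature reaction. Monomethylated product was quantified by antibody-based AlphaScreen chemiluminescence.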
HP1b chromo inh – blocks HP1-beta chromodomain binding to methylated histone tails; 0.56% of 390,000 active; P83916; AID 540317; Potency, µM (top dose mostly 114 µM), hits mostly inhibitors; AlphaScreen HP1-beta / biotin-H3K9me3 peptide binding; further: nearly all actives have a fitted effect of over 70% in size
Target sequence (P83916 whole entry, looked up): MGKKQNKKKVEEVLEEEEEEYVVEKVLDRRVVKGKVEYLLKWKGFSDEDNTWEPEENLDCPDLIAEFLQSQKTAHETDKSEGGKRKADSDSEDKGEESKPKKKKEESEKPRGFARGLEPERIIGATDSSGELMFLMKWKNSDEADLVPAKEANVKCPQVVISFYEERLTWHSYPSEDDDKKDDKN
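HP1-beta protein (50 nM final) preincubated 30 min at room temperature with biotinylated H3(1-18)K9me3 peptide (50 nM) in PBS pH 7.4, 0.01% Tween-20, then compound added for 30 min. AlphaScreen streptavidin donor/nickel chelate acceptor beads (10 ug/mL final), 30 min dark, luminescence read.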
Hits are given with their value; . = inactive; ? = inconclusive; / = not tested or not shown; ! = not confirmed by another sample; [ ] = dose if it differs, or a comment. Unless noted, the call rests on the fitted dose curve; in most records, active means well fitted inhibition curve with a large enough effect; inconclusive means small, poorly fitted or top-dose-only effect; inactive means no such curve, though single readings can be large or run the other way.

SMILES	CtBP-E1A blk	JMJD2A Tudor inh	Six1-Eya2 inh	BAZ2B inh	G9a block	HP1b chromo inh
COCC(=O)NC(c1ccccc1)c1ccccc1	.	.	.	.	.	.
CCC(C)NCCOCCOc1ccccc1-c1ccccc1 (centres undefined)	.	3.55µM	.	50.1µM	12.6µM	?
O=C1C(=O)N(CCCn2ccnc2)C(c2cccc(Br)c2)/C1=C(\O)c1ccc2c(c1)OCCO2 (centres undefined)	.	?	.	.	?	.
O=C(N/N=C/C=C/c1ccccc1)c1cnccn1	.	.	.	.	.	.
CCOC(=O)c1c(C)[nH]c(C)c1S(=O)(=O)N(C)CC(=O)N1CCN(c2cccc(C)c2C)CC1	/	?	/	.	.	.
Cc1oc2c(cc(NS(=O)(=O)c3ccc(F)cc3)c3ccccc32)c1C(=O)OCc1ccccc1	/	.	/	.	?	.
COc1cccc2sc(N(CCN(C)C)C(=O)/C=C/c3cccs3)nc12	.	.	.	/	16µM	.
CC(Oc1ccc(Br)cc1)C(=O)N(C)CC(=O)Nc1ccc(N2CCOCC2)cc1 (centres undefined)	.	.	.	.	50µM	.
COc1ccc(OC)c(S(=O)(=O)ON2C(=O)c3ccccc3C2=O)c1	.	89.1µM	.	.[0.457 µM]	1.41µM	?
COC(=O)c1n[nH]c2ccccc12	.	.	.	.	.	.
O=S(=O)(c1ccccc1)c1nc(Nc2ccccc2N2CCOCC2)sc1Cl	.	32µM	.	.	25µM	?
O=C1/C(=C\c2ccccc2)CN(C(=O)CCN2CCCCC2)C/C1=C/c1ccccc1	.	.	.	/	/	.
Nc1ccc(N2CCCCC2)c(Cl)c1	.	.	.	.	45µM	.
CSc1ccc(CCNC(=O)c2ccc(-c3nc(COc4ccccc4)c(C)o3)cc2)cc1	/	.	/	.	.	.
O=S(=O)(Nc1cccc(S(=O)(=O)N2CCOCC2)c1)c1ccc2c(c1)OCCO2	.	.	.	/	.	.
N[C@@H]1CONC1=O	/	/	/	.	20µM!	/
CN(C)C1=NC(=O)/C(=C/c2ccc(-c3ccc(S(N)(=O)=O)cc3)o2)S1	/	/	/	?	7.1µM	/
Cc1c(Cl)cn2c(=O)cc(CN3CCN(c4ccccc4)CC3)nc2c1Cl	/	.[11.4 µM]	.	.	40µM	.
CN(C(=O)CSc1nc2ccc(NC(=O)c3ccco3)cc2s1)c1ccccc1	/	.	/	.	.	.
CCC1(C)Cc2ccccc2-c2c1c(=O)n(-c1ccc(C)cc1)c1nnnn21 (centres undefined)	/	.	.	.	50µM	.
Cc1cc(C)n(/N=C/c2ccccc2O)c(=O)c1	.	?	.	50µM	16µM	.
Cc1oc(/N=C/c2ccc(Cl)cc2Cl)c(C#N)c1C	.	.	.	.	44.7µM	.
Cc1ccccc1OCCC(=O)Nc1ccc(N2CCOCC2)cc1N1CCOCC1	.	.	.	.	45µM	.
CCSc1ccccc1C(=O)Nc1ccc(-c2nc3ccccc3s2)c(O)c1	/	.	/	.	.	.
CCc1ccc(-c2nc(SCC(=O)NCC3CCCO3)c(-c3ccc(F)cc3)[nH]2)cc1 (centres undefined)	/	.	/	.	.	.
SMILES	CtBP-E1A blk	JMJD2A Tudor inh	Six1-Eya2 inh	BAZ2B inh	G9a block	HP1b chromo inh
O=C(NCC1CC1)c1onc(CSc2nc3ccccc3[nH]2)c1C(=O)NCC1CC1	.	.	.	?	/	.
COC(=O)c1cc(C)nc2c1c(=O)nc(SCc1cccc(C(F)(F)F)c1)n2C1CC1	/	.	/	.	.	.
S=c1[nH]nc(-c2ccccn2)n1/N=C/c1ccc(Br)s1	.	7.9µM	-77	13µM	1.3µM	.
COc1ccc(C2CC(c3ccc(Br)cc3)=NN2C(=S)Nc2ccccc2)cc1 (centres undefined)	.	.	.	?	2µM	.
CC(C)(C)c1cc(C(c2cccnc2)N2CCN(CCO)CC2)cc(C(C)(C)C)c1O (centres undefined)	.	31.6µM	.	50.1µM	10µM	?
CCOc1cc(/C=C2/C(=O)ON=C2C)ccc1OCc1ccccc1	.	.	.	.	/	.
CCOc1cc(-c2sc(Nc3ccccc3)n[n+]2-c2ccc(F)cc2)ccc1OC	.	?	.	.	/	.
CCSc1ccc2nnc(-c3ccc(F)cc3)n2n1	.	.	.	.	17.8µM	.
CCOc1ccc(CCNC(=O)c2[nH]c3cc(OC)ccc3c2Sc2ccccc2)cc1OCC	/	.	/	.	.	.

Screening results deposited in PubChem BioAssay by National Center for Advancing Translational Sciences (NCATS).
